# In article PMC7862700, “An all-to-all approach to the identification of sequence-specific readers for epigenetic DNA modifications on cytosine”:
# Key:
# Assay in all cases: DAPPL (digital affinity profiling via proximity ligation, sequencing); 10 mM Tris-HCl pH 7.5, 50 mM NaCl, 1 mM DTT, 4% glycerol, room temperature, 30 min; GST-TFs on glutathione beads, 16-mer random dsDNA library, 0.1% formaldehyde crosslink after washing; high values mean tight binding
# [1] = target: T1, FLI1 (Homo sapiens, UniProt Q01543 1-452); settings: protein: recombinant; tags: N-terminal GST; dsDNA, one strand shown
# T1 sequence: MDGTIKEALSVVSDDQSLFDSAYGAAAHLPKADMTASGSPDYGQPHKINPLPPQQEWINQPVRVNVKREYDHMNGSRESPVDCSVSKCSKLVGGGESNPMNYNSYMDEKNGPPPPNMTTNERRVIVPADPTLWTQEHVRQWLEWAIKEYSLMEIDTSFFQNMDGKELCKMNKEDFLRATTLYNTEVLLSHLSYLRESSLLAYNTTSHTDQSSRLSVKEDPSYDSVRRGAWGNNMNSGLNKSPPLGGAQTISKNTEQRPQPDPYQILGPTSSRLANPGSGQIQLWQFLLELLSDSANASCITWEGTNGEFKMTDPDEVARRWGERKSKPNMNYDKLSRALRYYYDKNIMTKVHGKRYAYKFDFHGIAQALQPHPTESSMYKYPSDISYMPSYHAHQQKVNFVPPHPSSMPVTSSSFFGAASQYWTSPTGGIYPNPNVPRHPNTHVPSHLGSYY
# Summary of the method: (§1)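 Human transcription factors fused to GST were expressed in yeast, captured on glutathione beads, given DNA barcodes and pooled with a GST-only negative control. Pools were incubated with 200 nmole of a 16-mer random double-stranded DNA library in Tris/NaCl/DTT/glycerol buffer at room temperature for 30 min. They were then washed, crosslinked with 0.1% formaldehyde, proximity-ligated (BsaI/T4 ligase, 1 h, 37 °C), PCR-amplified and sequenced on an Illumina NextSeq500. Binding signal is each 6-mer's read frequency for a factor divided by its frequency for the GST control.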
# [2] = target: T2, ELK1 (Homo sapiens, UniProt P19419 1-428); settings: protein: recombinant; tags: N-terminal GST; dsDNA, one strand shown
# T2 sequence: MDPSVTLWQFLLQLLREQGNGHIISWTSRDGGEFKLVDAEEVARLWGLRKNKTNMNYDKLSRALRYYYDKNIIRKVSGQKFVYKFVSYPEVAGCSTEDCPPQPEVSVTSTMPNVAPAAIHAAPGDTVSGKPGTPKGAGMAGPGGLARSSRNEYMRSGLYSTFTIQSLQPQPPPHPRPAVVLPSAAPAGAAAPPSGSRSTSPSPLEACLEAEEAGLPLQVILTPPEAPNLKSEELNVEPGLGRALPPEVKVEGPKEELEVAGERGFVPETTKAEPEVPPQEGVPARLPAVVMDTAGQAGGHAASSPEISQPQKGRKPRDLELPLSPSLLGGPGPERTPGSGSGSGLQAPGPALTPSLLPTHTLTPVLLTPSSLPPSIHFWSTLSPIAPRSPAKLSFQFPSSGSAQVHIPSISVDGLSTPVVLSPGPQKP
# Summary of the method: as §1
# [3] = target: T3, GABPA (Homo sapiens, UniProt Q06546 1-454); settings: protein: recombinant; tags: N-terminal GST; dsDNA, one strand shown
# T3 sequence: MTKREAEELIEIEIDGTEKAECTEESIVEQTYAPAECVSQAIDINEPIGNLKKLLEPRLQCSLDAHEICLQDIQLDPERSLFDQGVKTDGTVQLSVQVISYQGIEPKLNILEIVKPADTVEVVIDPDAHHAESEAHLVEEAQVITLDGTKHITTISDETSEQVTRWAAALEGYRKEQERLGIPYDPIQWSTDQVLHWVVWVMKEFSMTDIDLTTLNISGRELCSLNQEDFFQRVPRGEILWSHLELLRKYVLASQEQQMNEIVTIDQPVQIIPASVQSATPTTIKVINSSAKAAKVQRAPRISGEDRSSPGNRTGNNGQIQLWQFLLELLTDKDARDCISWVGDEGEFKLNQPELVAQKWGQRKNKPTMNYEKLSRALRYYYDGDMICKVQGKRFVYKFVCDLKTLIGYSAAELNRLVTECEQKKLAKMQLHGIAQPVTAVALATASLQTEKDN
# Summary of the method: as §1
# [4] = target: T4, ERG (Homo sapiens, UniProt P11308 1-479); settings: protein: recombinant; tags: N-terminal GST; dsDNA, one strand shown
# T4 sequence: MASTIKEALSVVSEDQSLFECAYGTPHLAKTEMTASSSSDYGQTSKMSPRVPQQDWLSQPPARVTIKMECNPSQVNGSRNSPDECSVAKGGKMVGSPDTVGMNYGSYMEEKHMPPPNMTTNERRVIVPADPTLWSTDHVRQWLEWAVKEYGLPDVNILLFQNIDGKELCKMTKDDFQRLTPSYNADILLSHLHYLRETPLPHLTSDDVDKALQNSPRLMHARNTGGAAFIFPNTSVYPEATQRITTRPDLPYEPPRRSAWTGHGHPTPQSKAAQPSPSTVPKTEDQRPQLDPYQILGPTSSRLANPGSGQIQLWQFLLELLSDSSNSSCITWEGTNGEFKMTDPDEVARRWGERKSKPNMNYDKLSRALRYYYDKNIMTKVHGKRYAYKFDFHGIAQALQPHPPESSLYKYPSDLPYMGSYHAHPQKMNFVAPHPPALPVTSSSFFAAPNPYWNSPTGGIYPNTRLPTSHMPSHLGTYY
# Summary of the method: as §1
# [5] = target: ELF1 (Homo sapiens, UniProt P32519 1-619); settings: protein: recombinant; tags: N-terminal GST; dsDNA, one strand shown
# Summary of the method: as §1
# [6] = target: T5, EHF (Homo sapiens, UniProt Q9NZC4 1-300); settings: protein: recombinant; tags: N-terminal GST; dsDNA, one strand shown
# T5 sequence: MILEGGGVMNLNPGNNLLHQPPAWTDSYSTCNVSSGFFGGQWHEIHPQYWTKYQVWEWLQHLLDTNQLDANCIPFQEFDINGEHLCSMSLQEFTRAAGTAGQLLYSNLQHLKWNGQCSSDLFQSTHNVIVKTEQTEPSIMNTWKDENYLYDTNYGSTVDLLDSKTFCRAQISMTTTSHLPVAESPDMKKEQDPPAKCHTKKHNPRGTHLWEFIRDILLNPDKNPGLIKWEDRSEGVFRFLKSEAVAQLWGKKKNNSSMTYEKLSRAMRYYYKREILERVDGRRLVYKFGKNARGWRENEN
# Summary of the method: as §1
# [7] = target: SPI1 (Homo sapiens, UniProt P17947 1-270); settings: protein: recombinant; tags: N-terminal GST; dsDNA, one strand shown
# Summary of the method: as §1
# [8] = target: SPIB (Homo sapiens, UniProt Q01892 1-262); settings: protein: recombinant; tags: N-terminal GST; dsDNA, one strand shown
# Summary of the method: as §1
# [9] = target: T6, ELK3 (Homo sapiens, UniProt P41970 1-407); settings: protein: recombinant; tags: N-terminal GST; dsDNA, one strand shown
# T6 sequence: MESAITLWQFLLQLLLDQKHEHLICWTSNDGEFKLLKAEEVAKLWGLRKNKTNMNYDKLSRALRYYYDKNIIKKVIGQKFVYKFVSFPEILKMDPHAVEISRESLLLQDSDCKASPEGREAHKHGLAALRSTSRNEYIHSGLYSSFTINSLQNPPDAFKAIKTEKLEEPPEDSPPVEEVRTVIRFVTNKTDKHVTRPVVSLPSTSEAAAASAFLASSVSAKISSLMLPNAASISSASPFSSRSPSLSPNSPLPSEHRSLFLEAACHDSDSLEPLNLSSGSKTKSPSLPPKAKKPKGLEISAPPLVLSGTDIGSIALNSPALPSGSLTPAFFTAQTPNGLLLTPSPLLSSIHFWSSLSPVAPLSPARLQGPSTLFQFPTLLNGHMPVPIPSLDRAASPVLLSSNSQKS
# Summary of the method: as §1
# [10] = target: T7, FEV (Homo sapiens, UniProt Q99581 1-238); settings: protein: recombinant; tags: N-terminal GST; dsDNA, one strand shown
# T7 sequence: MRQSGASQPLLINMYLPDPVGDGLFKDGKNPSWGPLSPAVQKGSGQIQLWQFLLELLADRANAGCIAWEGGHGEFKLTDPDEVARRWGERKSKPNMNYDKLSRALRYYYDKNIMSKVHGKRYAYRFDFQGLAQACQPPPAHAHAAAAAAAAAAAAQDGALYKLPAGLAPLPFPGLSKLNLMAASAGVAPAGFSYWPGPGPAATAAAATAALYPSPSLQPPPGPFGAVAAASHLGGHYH
# Summary of the method: as §1
# [11] = target: ETV5 (Homo sapiens, UniProt P41161 1-510); settings: protein: recombinant; tags: N-terminal GST; dsDNA, one strand shown
# Summary of the method: as §1
# [12] = target: HSF1 (Homo sapiens, UniProt Q00613 1-529); settings: protein: recombinant; tags: N-terminal GST; chain copies: 3; dsDNA, one strand shown
# Summary of the method: as §1
# [13] = target: T8, SPIC (Homo sapiens, UniProt Q8N5J4 1-248); settings: protein: recombinant; tags: N-terminal GST; dsDNA, one strand shown
# T8 sequence: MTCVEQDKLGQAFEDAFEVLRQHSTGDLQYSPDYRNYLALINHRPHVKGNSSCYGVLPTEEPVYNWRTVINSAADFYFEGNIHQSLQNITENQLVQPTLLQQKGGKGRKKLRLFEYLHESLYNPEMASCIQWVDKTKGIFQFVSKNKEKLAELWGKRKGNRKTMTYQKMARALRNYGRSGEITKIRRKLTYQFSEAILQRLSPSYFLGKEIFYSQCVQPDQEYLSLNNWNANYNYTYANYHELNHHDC
# Summary of the method: as §1
# [14] = target: ELF4 (Homo sapiens, UniProt Q99607 1-663); settings: protein: recombinant; tags: N-terminal GST; dsDNA, one strand shown
# Summary of the method: as §1
# [15] = target: T9, ELK4 (Homo sapiens, UniProt P28324-2 1-405); settings: protein: recombinant; tags: N-terminal GST; dsDNA, one strand shown
# T9 sequence: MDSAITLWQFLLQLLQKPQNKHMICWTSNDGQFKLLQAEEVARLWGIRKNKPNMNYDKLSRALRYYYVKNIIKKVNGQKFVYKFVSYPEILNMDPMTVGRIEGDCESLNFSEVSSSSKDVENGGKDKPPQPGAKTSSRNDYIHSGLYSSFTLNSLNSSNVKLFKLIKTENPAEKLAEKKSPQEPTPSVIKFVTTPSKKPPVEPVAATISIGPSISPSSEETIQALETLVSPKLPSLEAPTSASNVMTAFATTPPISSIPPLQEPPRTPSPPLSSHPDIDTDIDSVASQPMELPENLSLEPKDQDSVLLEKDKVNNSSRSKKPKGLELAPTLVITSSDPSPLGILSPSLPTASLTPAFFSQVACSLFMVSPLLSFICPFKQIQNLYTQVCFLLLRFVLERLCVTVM
# Summary of the method: as §1
# [16] = target: T10, ETV2 (Homo sapiens, UniProt O00321 1-342); settings: protein: recombinant; tags: N-terminal GST; dsDNA, one strand shown
# T10 sequence: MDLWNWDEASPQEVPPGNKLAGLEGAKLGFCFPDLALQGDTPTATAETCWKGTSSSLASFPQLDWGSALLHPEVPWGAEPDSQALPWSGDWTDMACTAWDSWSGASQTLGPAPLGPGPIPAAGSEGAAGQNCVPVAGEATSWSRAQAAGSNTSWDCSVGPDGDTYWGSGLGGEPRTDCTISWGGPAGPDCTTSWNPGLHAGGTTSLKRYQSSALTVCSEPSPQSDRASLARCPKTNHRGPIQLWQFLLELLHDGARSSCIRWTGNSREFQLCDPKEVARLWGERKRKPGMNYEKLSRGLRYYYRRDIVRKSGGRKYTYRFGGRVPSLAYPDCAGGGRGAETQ
# Summary of the method: as §1
# [17] = target: T11, ELF3 (Homo sapiens, UniProt P78545 1-371); settings: protein: recombinant; tags: N-terminal GST; dsDNA, one strand shown
# T11 sequence: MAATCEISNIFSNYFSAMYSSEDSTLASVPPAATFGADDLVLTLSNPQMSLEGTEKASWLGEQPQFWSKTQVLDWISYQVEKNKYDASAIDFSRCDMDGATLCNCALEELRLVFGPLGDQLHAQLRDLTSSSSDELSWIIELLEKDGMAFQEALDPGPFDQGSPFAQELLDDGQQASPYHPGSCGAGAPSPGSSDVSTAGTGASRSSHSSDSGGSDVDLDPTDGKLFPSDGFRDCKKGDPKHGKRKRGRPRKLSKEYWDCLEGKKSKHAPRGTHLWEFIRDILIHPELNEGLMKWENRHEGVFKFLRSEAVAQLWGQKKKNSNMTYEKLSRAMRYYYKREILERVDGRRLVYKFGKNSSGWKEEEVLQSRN
# Summary of the method: as §1
# [18] = target: CRX (Homo sapiens, UniProt O43186 1-299); settings: protein: recombinant; tags: N-terminal GST; dsDNA, one strand shown
# Summary of the method: as §1
# [19] = target: ETV1 (Homo sapiens, UniProt P50549 1-477); settings: protein: recombinant; tags: N-terminal GST; dsDNA, one strand shown
# Summary of the method: as §1
# Sequence of HSF1 (Q00613 whole entry): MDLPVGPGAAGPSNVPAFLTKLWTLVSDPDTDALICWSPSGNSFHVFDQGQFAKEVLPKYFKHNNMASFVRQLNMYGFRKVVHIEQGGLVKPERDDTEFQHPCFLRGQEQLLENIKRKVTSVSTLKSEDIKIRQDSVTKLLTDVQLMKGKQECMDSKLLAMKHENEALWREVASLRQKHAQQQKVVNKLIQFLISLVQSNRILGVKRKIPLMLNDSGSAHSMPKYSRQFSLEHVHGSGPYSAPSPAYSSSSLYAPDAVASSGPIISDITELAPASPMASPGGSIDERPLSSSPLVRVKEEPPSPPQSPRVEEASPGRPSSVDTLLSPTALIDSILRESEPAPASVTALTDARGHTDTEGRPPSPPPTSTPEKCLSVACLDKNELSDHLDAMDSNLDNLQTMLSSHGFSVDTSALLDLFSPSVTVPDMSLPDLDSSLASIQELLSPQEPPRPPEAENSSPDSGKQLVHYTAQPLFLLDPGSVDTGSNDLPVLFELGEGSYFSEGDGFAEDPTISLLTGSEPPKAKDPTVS
# Sequence of ELF4 (Q99607 whole entry): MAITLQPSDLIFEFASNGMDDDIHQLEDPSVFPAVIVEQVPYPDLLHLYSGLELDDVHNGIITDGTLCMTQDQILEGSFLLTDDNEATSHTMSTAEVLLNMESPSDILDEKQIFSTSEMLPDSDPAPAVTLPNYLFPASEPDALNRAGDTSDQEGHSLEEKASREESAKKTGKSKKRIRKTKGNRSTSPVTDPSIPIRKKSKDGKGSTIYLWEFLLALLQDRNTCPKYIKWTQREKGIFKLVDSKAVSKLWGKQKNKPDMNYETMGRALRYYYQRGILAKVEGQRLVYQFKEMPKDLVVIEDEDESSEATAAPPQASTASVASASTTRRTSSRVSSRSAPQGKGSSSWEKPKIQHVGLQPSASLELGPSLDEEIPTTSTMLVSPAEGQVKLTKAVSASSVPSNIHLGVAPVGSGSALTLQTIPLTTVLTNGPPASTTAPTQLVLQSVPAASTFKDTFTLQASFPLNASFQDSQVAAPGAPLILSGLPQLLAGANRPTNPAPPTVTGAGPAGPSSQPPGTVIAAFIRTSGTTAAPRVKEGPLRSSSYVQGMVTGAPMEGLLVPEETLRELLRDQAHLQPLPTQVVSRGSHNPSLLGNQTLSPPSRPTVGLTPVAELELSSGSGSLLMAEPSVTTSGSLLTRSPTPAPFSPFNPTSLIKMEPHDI
# Sequence of ETV1 (P50549 whole entry): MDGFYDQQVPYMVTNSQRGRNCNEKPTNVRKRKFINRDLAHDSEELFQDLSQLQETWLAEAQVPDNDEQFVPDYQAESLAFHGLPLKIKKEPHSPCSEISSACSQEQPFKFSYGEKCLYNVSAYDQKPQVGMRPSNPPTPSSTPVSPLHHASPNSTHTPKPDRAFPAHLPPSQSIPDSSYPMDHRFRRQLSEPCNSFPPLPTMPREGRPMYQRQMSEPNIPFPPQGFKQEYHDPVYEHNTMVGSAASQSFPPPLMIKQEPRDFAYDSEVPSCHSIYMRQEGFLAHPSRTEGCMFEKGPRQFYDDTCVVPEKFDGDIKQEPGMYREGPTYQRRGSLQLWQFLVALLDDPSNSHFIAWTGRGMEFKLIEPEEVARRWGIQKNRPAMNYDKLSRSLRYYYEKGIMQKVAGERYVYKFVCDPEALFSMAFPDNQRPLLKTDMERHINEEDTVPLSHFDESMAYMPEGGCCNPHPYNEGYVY
# Sequence of CRX (O43186 whole entry): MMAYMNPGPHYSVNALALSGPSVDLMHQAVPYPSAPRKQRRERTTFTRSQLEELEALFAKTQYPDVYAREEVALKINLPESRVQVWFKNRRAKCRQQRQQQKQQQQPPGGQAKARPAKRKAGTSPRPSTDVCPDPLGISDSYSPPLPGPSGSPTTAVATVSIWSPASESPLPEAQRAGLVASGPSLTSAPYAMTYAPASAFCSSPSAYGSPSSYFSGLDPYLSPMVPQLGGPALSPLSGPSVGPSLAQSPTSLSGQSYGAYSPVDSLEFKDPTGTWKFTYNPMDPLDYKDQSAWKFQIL
# Sequence of SPIB (Q01892 whole entry): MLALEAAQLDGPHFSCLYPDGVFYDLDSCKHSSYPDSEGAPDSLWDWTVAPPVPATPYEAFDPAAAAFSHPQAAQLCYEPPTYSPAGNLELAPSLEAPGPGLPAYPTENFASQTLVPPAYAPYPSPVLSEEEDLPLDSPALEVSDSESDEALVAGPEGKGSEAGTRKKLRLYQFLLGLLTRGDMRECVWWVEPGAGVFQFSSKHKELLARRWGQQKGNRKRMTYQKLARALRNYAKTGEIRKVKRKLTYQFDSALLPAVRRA
# Sequence of ELF1 (P32519 whole entry): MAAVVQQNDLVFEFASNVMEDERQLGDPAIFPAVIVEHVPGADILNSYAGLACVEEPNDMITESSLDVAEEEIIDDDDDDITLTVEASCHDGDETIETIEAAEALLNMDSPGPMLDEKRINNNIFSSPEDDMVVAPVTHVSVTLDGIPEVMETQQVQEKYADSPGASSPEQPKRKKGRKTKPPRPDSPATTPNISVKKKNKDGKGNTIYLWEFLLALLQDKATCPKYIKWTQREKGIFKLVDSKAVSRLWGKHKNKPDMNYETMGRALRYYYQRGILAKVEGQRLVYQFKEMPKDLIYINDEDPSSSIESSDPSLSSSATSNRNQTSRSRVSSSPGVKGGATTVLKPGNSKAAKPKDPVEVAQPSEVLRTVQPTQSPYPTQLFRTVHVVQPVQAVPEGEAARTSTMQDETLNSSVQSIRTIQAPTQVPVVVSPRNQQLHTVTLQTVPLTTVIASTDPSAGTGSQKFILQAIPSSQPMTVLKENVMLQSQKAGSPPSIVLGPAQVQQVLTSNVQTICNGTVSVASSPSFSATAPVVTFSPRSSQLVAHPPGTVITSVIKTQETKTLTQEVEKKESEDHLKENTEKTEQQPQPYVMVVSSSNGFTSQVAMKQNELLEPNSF
# Sequence of ETV5 (P41161 whole entry): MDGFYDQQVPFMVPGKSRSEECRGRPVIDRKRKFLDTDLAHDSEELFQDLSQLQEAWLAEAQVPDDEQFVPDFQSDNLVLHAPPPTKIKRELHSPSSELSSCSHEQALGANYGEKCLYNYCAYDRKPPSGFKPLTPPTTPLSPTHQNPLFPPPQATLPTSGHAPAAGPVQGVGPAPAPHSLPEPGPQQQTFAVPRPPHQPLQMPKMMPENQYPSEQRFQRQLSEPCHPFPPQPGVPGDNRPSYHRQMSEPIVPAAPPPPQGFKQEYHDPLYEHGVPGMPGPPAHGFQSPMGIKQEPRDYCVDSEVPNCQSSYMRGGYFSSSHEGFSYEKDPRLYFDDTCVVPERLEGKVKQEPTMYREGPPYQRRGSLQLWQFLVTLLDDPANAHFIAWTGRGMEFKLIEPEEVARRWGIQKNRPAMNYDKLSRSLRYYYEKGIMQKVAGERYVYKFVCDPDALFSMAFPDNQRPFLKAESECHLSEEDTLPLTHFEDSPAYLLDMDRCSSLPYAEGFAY
sequence,measurement,setting,value
AGCTCT,binding signal,[1],"1.19 fold enrichment (6-mer frequency, TF over GST control)"
same,binding signal,[2],"1.25 fold enrichment (6-mer frequency, TF over GST control)"
same,binding signal,[3],"1.17 fold enrichment (6-mer frequency, TF over GST control)"
same,binding signal,[4],"1.11 fold enrichment (6-mer frequency, TF over GST control)"
same,binding signal,[5],"1.23 fold enrichment (6-mer frequency, TF over GST control)"
same,binding signal,[6],"1.18 fold enrichment (6-mer frequency, TF over GST control)"
same,binding signal,[7],"1.04 fold enrichment (6-mer frequency, TF over GST control)"
same,binding signal,[8],"1.04 fold enrichment (6-mer frequency, TF over GST control)"
same,binding signal,[9],"1.15 fold enrichment (6-mer frequency, TF over GST control)"
same,binding signal,[10],"1.19 fold enrichment (6-mer frequency, TF over GST control)"
same,binding signal,[11],"1.15 fold enrichment (6-mer frequency, TF over GST control)"
same,binding signal,[12],"1.25 fold enrichment (6-mer frequency, TF over GST control)"
same,binding signal,[13],"1.24 fold enrichment (6-mer frequency, TF over GST control)"
same,binding signal,[14],"1.21 fold enrichment (6-mer frequency, TF over GST control)"
same,binding signal,[15],"1.22 fold enrichment (6-mer frequency, TF over GST control)"
same,binding signal,[16],"1.14 fold enrichment (6-mer frequency, TF over GST control)"
same,binding signal,[17],"1.21 fold enrichment (6-mer frequency, TF over GST control)"
same,binding signal,[18],"1.41 fold enrichment (6-mer frequency, TF over GST control)"
same,binding signal,[19],"1.25 fold enrichment (6-mer frequency, TF over GST control)"
